Most compounds without a hit are left out; they make up all but 0.72% or so of the library.
CtBP-E1A inh = blocks the CtBP interaction with E1A; AlphaScreen GST-E1A/His-CtBP binding, 1536-well; stronger effect = lower value; activity change, % (test concentration not listed); 340,000 compounds, 0.49% hits; in the data active = activity change below about -65%; inconclusive = mostly about -30% to -63%
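In 5 uL wells, 23 nL compound meets equimolar GST-E1A and His-CtBP (5X stock 125 nM each) for 2 h, 37 °C. Beads (5X, 50 ug/mL) then 1 h, 37 °C, dark.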
PI4K2A block = PI4K2A (human) kinase inhibition; Q9BTU6; purified PI4K2A, ADP-Glo luminescence, 1 h; stronger effect = lower value; activity change, negative = inhibition, % at 76.9 µM; 420,000 compounds, 0.13% hits; in the data active = activity change below about -50%; inconclusive = mostly about -30% to -49%
Target sequence (Q9BTU6 whole entry, looked up): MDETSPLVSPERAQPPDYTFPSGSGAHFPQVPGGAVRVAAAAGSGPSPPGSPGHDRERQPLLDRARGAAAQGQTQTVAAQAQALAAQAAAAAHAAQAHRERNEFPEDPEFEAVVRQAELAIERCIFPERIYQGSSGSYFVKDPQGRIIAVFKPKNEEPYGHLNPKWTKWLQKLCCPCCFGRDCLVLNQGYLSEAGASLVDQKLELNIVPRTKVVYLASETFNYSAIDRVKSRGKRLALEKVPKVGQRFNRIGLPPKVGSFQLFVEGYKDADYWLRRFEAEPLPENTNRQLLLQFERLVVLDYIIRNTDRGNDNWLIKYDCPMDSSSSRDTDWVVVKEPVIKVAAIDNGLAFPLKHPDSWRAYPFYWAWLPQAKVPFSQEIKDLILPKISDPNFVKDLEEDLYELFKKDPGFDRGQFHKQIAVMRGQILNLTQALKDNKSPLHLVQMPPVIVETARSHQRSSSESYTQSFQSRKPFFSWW
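In this quantitative HTS, ADP production by PI4K2A was quantified luminescently after 1 h at ambient temperature; 100 microM adenosine served as plate-quality control.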
Eya2 phos inh = Eya2 (human) phosphatase inhibition | O00167 | recombinant Eya2, OMFP fluorescence dephosphorylation (OMFP is methylfluorescein phosphate) | Potency, µM (top dose mostly 76.9 µM), most hits filed as inhibitors | 330,000 compounds, 0.006% hits | AID 488837
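Eya2 (0.2 uM) preincubated 10 min at ambient with compound, then OMFP substrate added at 50 uM; 10 min reaction in 50 mM HEPES pH 7.5, 50 mM NaCl, 5 uM MgCl2, 0.05% BSA, 1 mM DTT. Fluorescence read at Ex 485/Em 525 nm.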
RGS4 inhibitor = human RGS4 inhibition; Potency, µM (top dose mostly 114 µM), usual class: inhibitors; 390,000 compounds, 0.039% hits; Transcreener GDP fluorescence polarization, RGS4-accelerated GTP hydrolysis; P49798; note: nearly all actives have a fitted effect of over 75% in size
Target sequence (P49798 whole entry, looked up): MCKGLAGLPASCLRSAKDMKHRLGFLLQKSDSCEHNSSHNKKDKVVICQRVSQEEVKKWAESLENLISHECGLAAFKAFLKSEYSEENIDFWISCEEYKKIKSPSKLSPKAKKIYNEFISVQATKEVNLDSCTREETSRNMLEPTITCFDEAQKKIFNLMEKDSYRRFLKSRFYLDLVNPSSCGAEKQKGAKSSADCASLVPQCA
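MLSMR compounds (23 nl, pin-transferred) preincubated 10 min at room temperature with a 500nM (2x) first reagent, then RGS4 at 900nM (2x) plus Transcreener GDP mix added; fluorescence polarization (620/688 nm) read before and after 90 min at 30 °C.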
USP2a block = blocks human ubiquitin-specific protease USP2a | USP2 core, Ub-CHOP2 coupled fluorogenic reporter, 485/531 | Potency, µM (top dose mostly 38.3 µM), most hits filed as inhibitors | 330,000 compounds, 0.01% hits | AID 463254
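USP2 core (10nM final) preincubated 30min RT with compound in 20mM Tris-HCl pH 8.0, 2mM CaCl2, 2mM beta-mercaptoethanol, 0.05% CHAPS; 25nM Ub-CHOP2 plus 25nM reporter substrate added, fluorescence (Ex485/Em531) read after 60min.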
Six1-Eya2 blk = blocks human Six1 binding to Eya2; Q15475+O00167; AlphaScreen GST-Six1/His-Eya2 binding, biochemical; stronger effect = lower value; activity change, % (test concentration not listed); 360,000 compounds, 0.56% hits; AID 651725; in the data active = activity change below about -65%; inconclusive = mostly about -30% to -63%
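GST-Six1 + His-Eya2 (5X stock: 250/500 nM); Tris pH 8.0, 300 mM NaCl, 0.05% BSA, 0.02% Tween 20; GSH donor/Ni acceptor beads; 1 h 37 °C dark; AlphaScreen readout.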
Numbers stand for hits; 0 = inactive; ? = inconclusive; - = no result shown; ! = a repeat was not active. Unless noted, calls come from the whole dose curve; as a rule, active = well fitted curve in the direction sought with a large enough effect; inconclusive = small, poorly fitted or top-dose-only effect, or another doubt; inactive = no such curve, though single readings can be large; an effect the other way counts as inactive or inconclusive.

SMILES	CtBP-E1A inh	PI4K2A block	Eya2 phos inh	RGS4 inhibitor	USP2a block	Six1-Eya2 blk
Nc1ccc(N2CCOCC2)c2nonc12	-	-59.8	0	?	0	0
Cc1ccc(NC(=O)C(NCc2ccccn2)c2ccccc2)cc1 (stereo unspecified)	0	0	0	0	0	0
COc1cc(O)c(C(CCN2CCN(c3ccccc3)CC2)c2ccc(N(C)C)cc2)c(OC)c1 (stereo unspecified)	-70.0	0	0	0	0	-78.0
COC(=O)c1nn(-c2ccc3c(c2)CCN3C(C)=O)cc1O	0	-85	0	0	0	0
CC1=C(c2ccc(C)c(C)c2)S(=O)(=O)N=C1N1CCC(C(=O)N2CCC(C)CC2)CC1	-	0	-	0	-	-
CSc1nnc(NC(=O)c2cc(=O)c3cc(C)c(C)cc3o2)s1	-	0	-	0	-	-
O=C(Nc1nnc([C@H]2C[C@H](O)[C@@H](CO)O2)s1)C(c1ccccc1)c1ccccc1	0	0	-	-	-	0
COc1cc(/C=C2\SC(=Nc3ccc(O)cc3)NC2=O)cc(OC)c1O	-65	0	?	0	0	?
CCCn1nc(C(=O)Nc2nc(-c3ccccn3)cs2)c2ccccc2c1=O	-86.4	0	0	0	0	-76.6
O=S(=O)(c1ccc2nc(Nc3ccccc3)ccc2c1)N1CCCCC1	0	0	0	0	0	0
O=[N+]([O-])c1ccc(NN=Cc2cccc3ccccc23)cc1	0	0	-	0	-	0
CCOc1ccc(/C=N/NC(=O)C(O)c2ccccc2)c(O)c1 (stereo unspecified)	-84.7	0	0	0	0	?
CC(=O)c1ccc(NC(=O)Nc2nnc(N3CCCC(C)C3)s2)cc1 (stereo unspecified)	-	0	-	0	-	-
COCCCNC(=S)N/N=C/c1ccc(O)cc1O	-93.3	0	0	0	0	-90.3
O=C(CNC(=O)c1ccc2c(c1)OCCO2)N/N=C/c1ccc(O)cc1O	-90.4	0	0	0	0	-77.5
O=C1c2ccccc2C(=O)c2c1cccc2N1CCCC1	-89	0	0	0	0	-87
COc1ccc(-c2cc3nc(C)cc(N)n3n2)cc1	0	-88	0	0	0	0
Cc1ccc(F)cc1C(=O)N1CCCC(C)(C(=O)NS(=O)(=O)C2CC2)C1 (stereo unspecified)	0	0	-	-	-	0
CCCCC(O)/C=C(C)/C=C/C=C/C(=O)N1CCCC1=O (stereo unspecified)	-	0	-	-	-	-
COc1ccc(O)c(C(c2c(C)[nH][nH]c2=O)c2c(C)[nH][nH]c2=O)c1	-	-62	0	?	0	0
COc1cc2c(cc1OC)n(CC(=O)Nc1ccc(C)cc1C)c(=O)n1nc(-c3ccccc3)nc21	-	0	-	0	-	-
COc1ccc(/C(C)=C/C(=O)O)c(OC)c1	-	0	-	-	-	-
O=C(CSc1ncc(-c2ccccc2)[nH]1)Nc1cccc(C(F)(F)F)c1	-	0	-	0	-	-
CCCCCCCCc1ccc(-c2ccc(C(=O)O)cc2)cc1	-	0	0	21µM	-	-
COc1cccc(NC(=O)CSc2nc3n[nH]c(C)c3c(=N)n2-c2cccc(OC)c2)c1	?	0	0	0	0	?
SMILES	CtBP-E1A inh	PI4K2A block	Eya2 phos inh	RGS4 inhibitor	USP2a block	Six1-Eya2 blk
CN(C)C(=O)CSc1cccc2cccnc12	-94	0	0	0	0	-91
CCOC(=O)c1c(C)[nH]c(C)c1C(=O)COc1ncnc2cc([N+](=O)[O-])ccc12	-70	0	0	0	0	-76
C/C(=N\Nc1ccc2nncn2n1)c1ccco1	0	0	0	0	0	0
Cc1cc(=S)nc(-c2ccccn2)[nH]1	-69	0	0	0	0	-85
CCCC(CCC)(C(=O)OCC)C(=O)OCC	-	0	-	-	-	-
O=C(CCN1CCN(C(c2ccccc2)c2ccccc2)CC1)N/N=C/c1ccc(O)cc1O	-73	0	0	0	0	0
COc1cccc(NC(=O)C2CCN(c3nc4ccccc4nc3C(F)(F)F)CC2)c1	-	0	-	0	-	-
O=C(O)c1ccccc1NCCc1ccccc1	-	0	-	-	-	-
C#CCOc1ccc(/C=C2/C(=O)N(c3ccc(S(N)(=O)=O)cc3)N=C2C)cc1OC	0	?	-	-	-	0
CCCNC(=O)C1(C)CCCN(Cc2ccc(-c3ccccn3)cc2)C1 (stereo unspecified)	0	0	-	-	-	0
Oc1ccc(NC(=S)N=Nc2c(O)[nH]c3ccccc23)cc1	-72.3	0	0	0	0	-71.4
Cc1ccc(Cl)cc1NC1=C/C(=N\S(=O)(=O)c2cccs2)c2ccccc2C1=O	-78	?	0	0	0	-74!
Cc1cc(C(=O)c2ccccc2)cc(C)c1O	0	0	-	0	-	-86
Cc1nc(N)sc1-c1csc(Nc2cccc(O)c2)n1	?	0	0	0	0	-69
O=C(CCc1ccc(O)cc1)c1c(O)cc(O)cc1O	0	0	0	19µM!	0	0
Cc1cccn2c(=O)cc(COc3ccc(NC(=O)COc4ccc(F)cc4)cc3)nc12	-	0	-	0	-	-
COc1cc(/C=C2\C(=O)N(c3ccc(S(N)(=O)=O)cc3)N=C2C)ccc1OC(=O)c1ccco1	0	-52.2	0	?	0	0
CC1(C)OC2OC(C(=O)N/N=C/c3cc(Br)ccc3O)C3OC(C)(C)OC3C2O1 (stereo unspecified)	-90	0	0	0	0	-82
CCc1ccc(N=C2NC(=O)/C(=C/c3cc(OC)c(OC)c(OC)c3)S2)cc1	0	0	0	0	0	0
C#CCn1cc2c(c1-c1ccccc1)c(=O)n(C)c(=O)n2C	0	0	-	-	-	0
CCOC(=O)[C@]12CCC=C1N(Cc1ccco1)C(=O)[C@H](CC(=O)NCC1CCCCC1)C2	0	0	-	-	-	0
Cc1cc(C)nc(Nc2nc3ccccc3o2)n1	0	0	0	0	0	0
Cc1cccc(NC2=C/C(=N/S(=O)(=O)c3cccs3)c3ccccc3C2=O)c1	?	0	0	0	0	0
Cc1occc1C(=O)N/N=C/C=C/c1ccc(N(C)C)cc1	0	0	0	0	0	0
O=C(N/N=C/C(Br)=C\c1ccccc1)c1ccco1	-82	0	0	0	0	0
C=CCN1[C@@H](C)COc2cccc(F)c2S1(=O)=O	-	0	-	-	-	-
O=c1ccc(NS(=O)(=O)c2ccc(Cl)cc2)cn1Cc1ccc(Cl)c(Cl)c1	0	-59	0	0	0	0
NC(=O)C1CCN(C2=C(NS(=O)(=O)c3ccc(Cl)cc3)C(=O)c3ccccc3C2=O)CC1	-	0	0	0	0	0
CCCCNC(=O)C(NC(=O)c1cccs1)C(=O)c1ccccc1 (stereo unspecified)	0	0	-	-	-	0
